{
  "source": "the supplement of paper PMC4709259",
  "note": "Where a name gives a salt, the structure may show the parent alone. ± gives the standard deviation.",
  "data": [
    {"system": "Jurkat", "experiment": "mean cell size (FSC-A) relative to DMSO control (fraction of control); higher = larger cells", "conditions": "48 h", "procedure,_shortened": "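Jurkat cells seeded at 600 cells/µl were incubated 1 h, then exposed for 48h to the Enzo Screen-Well FDA Approved Drug Library v2.0 at 25µM in 0.9% (v/v) final DMSO. Drugs that cut counts below 20% of controls were diluted 10-fold and retested, down to 25nM. Cell count and mean cell size (forward scatter area) were read on an Accuri C6 flow cytometer, relative to solvent-only controls. Plates held 6-12 controls; values are means of 3 biological replicates.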", "values": [
      {"compound": "CC(C)[C@H](N)C(=O)OCC(CO)OCn1cnc2c(=O)[nH]c(N)nc21", "note": "(stereo partly drawn) [Valganciclovir·HCl] (concentration: 25 µM)", "mean cell size": "1.06 ± 0.054"},
      {"compound": "CCCCNc1cc(C(=O)O)cc(S(N)(=O)=O)c1Oc1ccccc1", "note": "[Bumetanide] (concentration: 25 µM)", "mean cell size": "0.952 ± 0.015"},
      {"compound": "O=C1CC2(CCCC2)CC(=O)N1CCCCN1CCN(c2ncccn2)CC1", "note": "[Buspirone·HCl] (concentration: 25 µM)", "mean cell size": "0.9275 ± 0.0078"},
      {"compound": "CC(C[N+](C)(C)C)OC(N)=O", "note": "(stereo not drawn) [Bethanechol Chloride] (concentration: 25 µM)", "mean cell size": "0.926 ± 0.034"},
      {"compound": "Cc1ccc(C(=O)c2ccc(CC(=O)O)n2C)cc1", "note": "[Tolmetin·Na] (concentration: 25 µM)", "mean cell size": "0.964 ± 0.035"},
      {"compound": "CCC(=O)NCC[C@@H]1CCc2ccc3c(c21)CCO3", "note": "[Ramelteon] (concentration: 25 µM)", "mean cell size": "1.04 ± 0.066"},
      {"compound": "CC[C@H]1OC(=O)[C@H](C)[C@@H](O[C@H]2C[C@@](C)(OC)[C@@H](O)[C@H](C)O2)[C@H](C)[C@@H](O[C@@H]2O[C@H](C)C[C@H](N(C)C)[C@H]2O)[C@](C)(O)C[C@@H](C)C(=O)[C@H](C)[C@@H](O)[C@]1(C)O", "note": "[Erythromycin] (concentration: 25 µM)", "mean cell size": "0.97 ± 0.038"},
      {"compound": "O=C(O)CCCCCCCC(=O)O", "note": "[Azelaic Acid] (concentration: 25 µM)", "mean cell size": "0.921 ± 0.062"},
      {"compound": "CC(C(=O)O)c1cccc(C(=O)c2ccccc2)c1", "note": "(stereo not drawn) [Ketoprofen] (concentration: 25 µM)", "mean cell size": "0.929 ± 0.0063"},
      {"compound": "CC[C@@H]([C@H](C)O)n1ncn(-c2ccc(N3CCN(c4ccc(OC[C@@H]5CO[C@@](Cn6cncn6)(c6ccc(F)cc6F)C5)cc4)CC3)cc2)c1=O", "note": "[Posaconazole] (concentration: 25 µM)", "mean cell size": "1.02 ± 0.032"},
      {"compound": "CO/N=C1\\CN(c2nc3c(cc2F)c(=O)c(C(=O)O)cn3C2CC2)CC1CN", "note": "(stereo not drawn) [Gemifloxacin] (concentration: 25 µM)", "mean cell size": "1.09 ± 0.03"},
      {"compound": "CO[C@H]1/C=C/O[C@@]2(C)Oc3c(C)c(O)c4c(O)c(c5c(nc6cc(C)ccn65)c4c3C2=O)NC(=O)/C(C)=C\\C=C\\[C@H](C)[C@H](O)[C@@H](C)[C@@H](O)[C@@H](C)[C@H](OC(C)=O)[C@@H]1C", "note": "[Rifaximin] (concentration: 25 µM)", "mean cell size": "0.922 ± 0.039"},
      {"compound": "NCCc1ccc(O)c(O)c1", "note": "[Dopamine·HCl] (concentration: 25 µM)", "mean cell size": "0.951 ± 0.029"},
      {"compound": "O=C(O)c1cc(/N=N/c2ccc(S(=O)(=O)Nc3ccccn3)cc2)ccc1O", "note": "[Sulfasalazine] (concentration: 25 µM)", "mean cell size": "0.965 ± 0.024"},
      {"compound": "Cc1cnc(NC(=O)C2=C(O)c3ccccc3S(=O)(=O)N2C)s1", "note": "[Meloxicam] (concentration: 25 µM)", "mean cell size": "0.9071 ± 0.0086"},
      {"compound": "CC(C)(C)NC(=O)[C@H]1CC[C@H]2[C@@H]3CC[C@H]4NC(=O)C=C[C@]4(C)[C@H]3CC[C@]12C", "note": "[Finasteride] (concentration: 25 µM)", "mean cell size": "0.978 ± 0.046"},
      {"compound": "Cc1nc2n(c(=O)c1CCN1CCC(c3noc4cc(F)ccc34)CC1)CCCC2", "note": "[Risperidone] (concentration: 25 µM)", "mean cell size": "0.95 ± 0.051"},
      {"compound": "Clc1ccc(C(c2ccccc2Cl)C(Cl)Cl)cc1", "note": "(stereo not drawn) [Mitotane] (concentration: 25 µM)", "mean cell size": "1 ± 0.02"},
      {"compound": "CNC[C@H](O)c1ccc(O)c(O)c1", "note": "[Epinephrine (L-(-)-Epinephrine-(+)-Bitartrate)] (concentration: 25 µM)", "mean cell size": "0.959 ± 0.053"},
      {"compound": "COC(=O)N[C@H](C(=O)N[C@@H](Cc1ccccc1)[C@@H](O)CN(Cc1ccc(-c2ccccn2)cc1)NC(=O)[C@@H](NC(=O)OC)C(C)(C)C)C(C)(C)C", "note": "[Atazanavir] (concentration: 25 µM)", "mean cell size": "1.04 ± 0.052"},
      {"compound": "CC(=O)NC[C@H]1CN(c2ccc(N3CCOCC3)c(F)c2)C(=O)O1", "note": "[Linezolid] (concentration: 25 µM)", "mean cell size": "0.942 ± 0.018"},
      {"compound": "CC1=C(CC(=O)O)c2cc(F)ccc2/C1=C\\c1ccc([S+](C)[O-])cc1", "note": "(stereo not drawn) [Sulindac] (concentration: 25 µM)", "mean cell size": "0.988 ± 0.019"},
      {"compound": "Cc1ccc(C(=O)c2cc(O)c(O)c([N+](=O)[O-])c2)cc1", "note": "[Tolcapone] (concentration: 25 µM)", "mean cell size": "0.966 ± 0.023"},
      {"compound": "NC(=O)OCC(COC(N)=O)c1ccccc1", "note": "[Felbamate] (concentration: 25 µM)", "mean cell size": "1.02 ± 0.053"},
      {"compound": "Cn1c(=O)c2[nH]cnc2n(C)c1=O", "note": "[Aminophylline] (concentration: 25 µM)", "mean cell size": "0.96 ± 0.035"},
      {"compound": "CCOC(=O)[C@H](CCc1ccccc1)N[C@@H](C)C(=O)N1CCC[C@H]1C(=O)O", "note": "[Enalapril] (concentration: 25 µM)", "mean cell size": "1.01 ± 0.029"},
      {"compound": "CC(=O)[C@]1(O)Cc2c(O)c3c(c(O)c2[C@@H](O[C@H]2C[C@H](N)[C@H](O)[C@H](C)O2)C1)C(=O)c1ccccc1C3=O", "note": "[Idarubicin·HCl] (concentration: 25 nM)", "mean cell size": "1.01 ± 0.047"},
      {"compound": "Cc1ccc(Cl)c(Nc2ccccc2C(=O)O)c1Cl", "note": "[Meclofenamate·Na] (concentration: 25 µM)", "mean cell size": "0.903 ± 0.031"}
    ]}
  ]
}
